The values that follow come from PubChem BioAssay AID493087 (The Scripps Research Institute Molecular Screening Center, 2011).

About 240 (0.071%) of roughly 340,000 compounds were called active.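 How the source made its calls: active means activation above the mean of all tested compounds plus 3 SD, set per screening campaign (cut at about 17% in these data); inactive means the rest.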 Many of the other results were omitted from the sample, so actives are more common in it than they were.

The target in the assay is Insulin-degrading enzyme (Homo sapiens) (UniProt P14735). As to the kind of experiment: enhanced cellular IDE Abeta cleavage – fluorescence polarization, HEK cells, FAbeta-B substrate, primary screen (AID 493087). As to conditions: at 5.96 µM, hits give high values, 0% vehicle, 100% cell-free pure enzyme wells.
Sequence of Insulin-degrading enzyme (Homo sapiens) (P14735 whole entry, looked up): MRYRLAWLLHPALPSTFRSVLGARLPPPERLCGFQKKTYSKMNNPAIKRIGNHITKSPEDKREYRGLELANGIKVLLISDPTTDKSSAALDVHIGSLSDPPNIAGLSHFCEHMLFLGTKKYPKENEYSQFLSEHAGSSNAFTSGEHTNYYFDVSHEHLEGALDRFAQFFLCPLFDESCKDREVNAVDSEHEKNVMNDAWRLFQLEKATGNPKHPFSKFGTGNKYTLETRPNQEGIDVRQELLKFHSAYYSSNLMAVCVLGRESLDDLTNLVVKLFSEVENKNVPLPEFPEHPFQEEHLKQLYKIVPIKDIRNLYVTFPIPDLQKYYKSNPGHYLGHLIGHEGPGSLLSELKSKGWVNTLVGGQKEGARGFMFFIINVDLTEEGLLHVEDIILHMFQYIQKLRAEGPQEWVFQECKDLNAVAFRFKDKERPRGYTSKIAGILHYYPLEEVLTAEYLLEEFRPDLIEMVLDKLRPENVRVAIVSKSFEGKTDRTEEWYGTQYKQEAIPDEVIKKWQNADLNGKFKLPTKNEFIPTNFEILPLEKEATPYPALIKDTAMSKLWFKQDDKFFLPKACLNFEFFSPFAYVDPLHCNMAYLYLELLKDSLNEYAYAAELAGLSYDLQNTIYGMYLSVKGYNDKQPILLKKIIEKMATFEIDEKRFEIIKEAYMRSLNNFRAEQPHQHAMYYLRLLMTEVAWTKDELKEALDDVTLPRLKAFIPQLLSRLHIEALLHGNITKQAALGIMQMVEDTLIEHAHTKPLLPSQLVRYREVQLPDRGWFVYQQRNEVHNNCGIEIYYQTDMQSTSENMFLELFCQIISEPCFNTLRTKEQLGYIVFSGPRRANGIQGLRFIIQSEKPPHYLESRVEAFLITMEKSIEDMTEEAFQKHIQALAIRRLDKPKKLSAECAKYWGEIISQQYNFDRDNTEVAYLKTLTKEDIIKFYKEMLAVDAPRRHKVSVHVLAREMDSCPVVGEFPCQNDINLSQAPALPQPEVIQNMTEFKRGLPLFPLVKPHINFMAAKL
On to `CC(=O)c1ccc(N2CCN(CC(O)c3ccccc3)CC2)cc1` (stereo not drawn), for which the activation is 3.22% (inactive).
As for `Cc1cc(C)c(S(=O)(=O)Nc2c(C)n(C)n(-c3ccccc3)c2=O)cc1[N+](=O)[O-]`, the figure is 0.96% (inactive); as for `O=C1CCC[C@@H]2CC(N3CCCCC3)C[C@@H]3CCN1[C@H]23` (stereo partly drawn), 3.58% (inactive).
In the case of `CCOc1ccc(N2C(=O)/C(=C/c3ccc(C)o3)N(C)C2=S)cc1` it was 2.68% (inactive); in that of `O=C(Nc1cc2c3c(c1)C1CCCC1CN3CC1CCCC21)c1ccc([N+](=O)[O-])cc1` (stereo not drawn), 1.32% (inactive).
In the case of `Cc1ccccc1OC(=O)Cn1c(C(F)(F)F)nc2ccccc21` it was 3.41% (inactive); in that of `CCOC(=O)C1CCN(S(=O)(=O)c2ccc3c(c2)N(C)C(=O)CC(=O)N3C)CC1`, 4.32% (inactive); in that of `COc1cc2c3c(c1)/C(=C1/SC(=S)NC1=O)C(=O)N3C(C)(C)C=C2C`, 3.91% (inactive).
Regarding `CC(C)(C)C1C/C(=C/c2ccco2)C(=O)/C(=C/c2ccco2)C1` (stereo not drawn), the activation is -0.63% (inactive).
In the case of `CCN(CC)CCCC(C)n1c2nc(=O)[nH]c(=O)c-2nc2cc(Cl)ccc21` (stereo not drawn) it was 75.3% (active); in that of `C#CCOCCOCCOCCNc1nc(N2CCN(C(=O)Cn3cc(CCCCN)nn3)CC2)nc(N2CCN(C(=O)[C@H](CCCCN)n3cc(CCC(=O)O)nn3)CC2)n1`, -2.39% (inactive); in that of `Cc1ccc(Cl)cc1NC(=O)CN1CCN(S(=O)(=O)N2CCOCC2)CC1`, 3.41% (inactive).
`COC(=O)c1c(C)cc(O)c(C)c1O`: the activation is -0.29% (inactive).
In the case of `CN(CC(=O)NC1CCCCC1)S(=O)(=O)c1cccc2cccnc12` it was 4.22% (inactive); in that of `CCc1nnc(NC(=O)C2CC(=O)N(c3ccc4c(c3)OCCO4)C2)s1` (stereo not drawn), 3.02% (inactive).
As for `Oc1ccc2ccc3cccc[n+]3c2c1`, the figure is 26.2% (active).
In the case of `O=S(=O)(/C=C/c1ccccc1)NCCc1ccccn1`, the activation is 2.29% (inactive).
For `O=C1OCC2=C1C(c1ccccc1)CC(=O)N2c1cccc(F)c1` (stereo not drawn), the activation was 2.91% (inactive).
As for `Cc1cc2oc(C(=O)Nc3c(C)n(C)n(-c4ccccc4)c3=O)c(C)c2cc1Cl`, the activation is 1.29% (inactive).
As for `Cc1ccc(S(=O)(=O)N2C[C@@H]3CCCC[C@@H]3[C@@H](C)[C@H]2c2cn(Cc3ccccc3)c3ccc(F)cc23)cc1`, the activation is 0.65% (inactive).
As for `Cc1ccccc1CSCCNC(=O)c1ccc(N(C)S(=O)(=O)c2ccccc2)cc1`, the activation is 1.48% (inactive).
On to `CC1CCN(C(=O)CCNC(=O)c2ccccc2)CC1`, for which the activation is 4.37% (inactive).
As to `O=C(NCc1ccncc1)C(=O)NCC1OCCN1S(=O)(=O)c1ccc(Br)cc1` (stereo not drawn), the activation is 1.15% (inactive).
On to `CCSc1nc(=S)n(CC)c(C)c1C(C)=O`, for which the activation was -2.33% (inactive).
Consider `CN1CCN(C(=O)C(=O)c2cn(CC(=O)N3CCCC3)c3ccccc23)CC1`, for which the activation was 0.5% (inactive).
With `CC(=O)Nc1ccc(S(=O)(=O)NCC(=O)OCc2cc(=O)oc3ccc4ccccc4c23)cc1`, the activation was 3.05% (inactive).
Regarding `CCC(=O)NNc1cc(=O)c2c(=O)n(C)c(=O)n(C)c2[nH]1`, the activation is 3.85% (inactive).
In the case of `Cc1ccsc1C(=O)NC1CCCCC1C` (stereo not drawn), the activation was -2.46% (inactive).
On to `CSc1ccccc1OCc1cc(C(=O)N2C[C@H]3CC[C@H]2C3)no1`, for which the activation is 0.59% (inactive).
In the case of `Cn1c(N)c(C(=O)COC(=O)/C=C/c2cccc(C(F)(F)F)c2)c(=O)n(C)c1=O` it was 4.24% (inactive).
On to `O=C(N/C(=C\c1ccc(F)cc1)C(=O)N1CCCCCC1)c1ccccc1`, for which the activation is 5.73% (inactive).
For the compound `Cc1ccc(CNC(=O)CCCNC(=O)c2ccc(Cl)cc2)n1C`, the activation is 5.76% (inactive).
As to `N#C/C(=C/c1cccc([N+](=O)[O-])c1)c1nnc2n1CCCCC2`, the activation was 1.53% (inactive).
Regarding `C#CCOCCOCCOCCNc1nc(N2CCN(C(=O)CCCCCCCCCCNC(=O)[C@H](CCCCN)n3cc(C)nn3)CC2)nc(N2CCN(C(=O)CCCCCCCCCCNC(=O)[C@H](CO)n3cc(CCCSC)nn3)CC2)n1`, the activation is 29.3% (active).
As for `COc1cc2ccccc2cc1C(=O)N(CCN(C)C)c1nc2c(F)cccc2s1`, the figure is 6.93% (inactive).
In the case of `CCOCCCNC(=O)c1c[nH]c2cc(C)ccc2c1=O`, the activation is 4.46% (inactive).
In the case of `Cn1c(=O)c2cc(S(=O)(=O)NCCC(=O)Nc3ccc(F)cc3F)ccc2n(C)c1=O`, the activation was 5.29% (inactive).
As to `Cn1c2c(c(=O)n(C)c1=O)[C@@H]1c3c(ccc4ccccc34)OC[C@@H]1CO2`, the activation is 9.31% (inactive).
On to `COc1ccc(CCNC(=O)CCNS(=O)(=O)c2cc(Br)cnc2N)cc1OC`, for which the activation is 3.78% (inactive).
As for `COc1ccc(NS(=O)(=O)c2ccc(N3CCN(CCO)CC3)c([N+](=O)[O-])c2)cc1`, the figure is 4.53% (inactive).
In the case of `Cc1ccccc1OC/C(O)=C(\C#N)c1nc2ccccc2[nH]1` it was 22.2% (active); in that of `C#CCOCCOCCOCCNc1nc(N2CCN(C(=O)[C@H](CCC(=O)O)n3cc(CN)nn3)CC2)nc(N2CCN(C(=O)[C@H](CCC(=O)O)n3cc(CN)nn3)CC2)n1`, 1.77% (inactive).
As for `CCOCc1c(C(=O)N2CCN(Cc3ccc(Br)s3)CC2)oc2ccccc12`, the figure is 7.28% (inactive); as for `CCc1nccn1S(=O)(=O)c1cccc([N+](=O)[O-])c1`, 6.7% (inactive); as for `C#CCOCCOCCOCCNc1nc(N2CCN(C(=O)CCCCCCCCCCNC(=O)Cn3cc(CCCCCN)nn3)CC2)nc(N2CCN(C(=O)CCCCCCCCCCNC(=O)[C@H](CO)n3cc(CCCSC)nn3)CC2)n1`, 32.6% (active).
As for `O=C(CCC(=O)N1CCN(S(=O)(=O)c2ccc(Cl)cc2)CC1)NCc1cccc(C(F)(F)F)c1`, the activation was 2.14% (inactive).
In the case of `COc1ccc(C2NC(=O)c3ccccc3N2)cc1` (stereo not drawn) it was 3.47% (inactive); in that of `CN(C)C(=O)c1cc(Br)ccc1Cl`, 7.04% (inactive).
As for `CCCCOc1ccc(NC(=O)CSCC(=O)OCC)cc1`, the figure is 0.69% (inactive); as for `CC1CCC(NS(=O)(=O)c2ccc3c(c2)CC(=O)N3)CC1` (stereo not drawn), 3.97% (inactive); as for `CCOc1ccc(CCNC(=O)COC(=O)C2CCN(S(=O)(=O)c3ccccc3)CC2)cc1OCC`, 2.21% (inactive).
In the case of `CCCCSCCCNC(=O)C1CCC(CNS(=O)(=O)c2ccc(NC(C)=O)cc2)CC1` (stereo not drawn) it was -0.18% (inactive).
In the case of `CN(C(=O)CSc1nnc(C2CC2)n1C)C1CCCc2ccccc21` (stereo not drawn), the activation is 0.43% (inactive).
In the case of `Oc1ccc(-c2nc3ccccc3nc2-c2ccc(O)cc2O)c(O)c1` it was 3.04% (inactive).
Turning to `O=S(=O)(Nc1ccc2ccccc2c1)N1CCCCC1`, the activation was 1.85% (inactive).
Turning to `Cc1ccc(S(=O)(=O)N(C)C)cc1NC(=O)CN1c2cccc3cccc(c23)S1(=O)=O`, the activation is -4.07% (inactive).
For `C#CCOCCOCCOCCNc1nc(N2CCN(C(=O)Cn3cc(CCO)nn3)CC2)nc(N2CCN(C(=O)Cn3cc(CCCN=C(N)N)nn3)CC2)n1`, the activation is -2.84% (inactive).
For `CCC(C)(C)NC(=O)CN(C(=O)C(=O)Nc1ccc2c(c1)OCCO2)C(C)(C)CC`, the activation is 4.63% (inactive).
In the case of `NS(=O)(=O)c1ccc(NC(=O)COC(=O)c2c3c(nc4ccccc24)/C(=C\c2ccc4c(c2)OCO4)CCC3)cc1`, the activation is 1.16% (inactive).
As for `Cc1ccc(-c2nn(C(C)(C)C)c3ncnc(N)c23)cc1`, the figure is 2.32% (inactive).
In the case of `O=C(CNC(=O)OCc1ccccc1)Oc1cc2oc(=O)cc(-c3ccccc3)c2cc1Cl` it was 3.87% (inactive); in that of `Cc1noc(C)c1C(=O)OC(C)C(=O)Nc1ccc2c(c1)OCO2` (stereo not drawn), 0.42% (inactive); in that of `CC(=O)c1cccc(-n2nnnc2SCC(=O)NNC(=O)C2CCCCC2)c1`, 6.48% (inactive).
Consider `CC(C)[C@@H](C(=O)OCC(=O)c1ccc2c(c1)NC(=O)CO2)N1C(=O)c2ccccc2C1=O`, for which the activation is 6.47% (inactive).
In the case of `NS(=O)(=O)c1ccc(NC2=CC(c3ccc(F)cc3)N(c3ccc(S(N)(=O)=O)cc3)C2=O)cc1` (stereo not drawn) it was 1.07% (inactive); in that of `CCOC(=O)CSc1nnc(CNC(=O)c2cccs2)n1-c1cc(OC)ccc1OC`, 0.94% (inactive).
In the case of `Cc1ccc(NC(=O)C(c2ccccc2)N2CCN(C(=O)c3ccco3)CC2)cc1` (stereo not drawn) it was 0.44% (inactive).
As for `O=C(C1Cc2ccccc2CN1C(=O)c1ccco1)N1CCN(c2ccccc2)CC1` (stereo not drawn), the figure is 4.46% (inactive); as for `COc1cccc(NC(=O)CC(c2ccc(OC(C)C)cc2)c2ccccc2OC)c1` (stereo not drawn), 5.55% (inactive); as for `O=C(CN1CCN(c2cccc(Cl)c2)CC1)Nc1ccc(S(=O)(=O)N2CCOCC2)cc1`, -1.02% (inactive).
Turning to `COC(=O)c1ccc(CNC(=O)Cn2cc(C)c(=O)[nH]c2=O)cc1`, the activation is 4.54% (inactive).
In the case of `O=C(NCCCn1ccnc1)C(=O)NCC1OCCN1S(=O)(=O)c1cc(F)ccc1F` (stereo not drawn) it was 4.73% (inactive).
As for `CCOC(=O)C1(CCOc2ccccc2)CCN(Cc2cc(OC)cc(OC)c2)CC1`, the activation was -1.76% (inactive).
As for `O=C(O)CCc1cccnc1`, the figure is 0.08% (inactive).
As for `O=C(O)CCn1cc(/C=C/C(=O)c2ccc(Cl)cc2)c(-c2cccc(Br)c2)n1`, the figure is 7.16% (inactive); as for `Cc1ccc(NC2CCCN(C(=O)CCC3(C)CC3)C2)cc1C` (stereo not drawn), 3.99% (inactive).
As for `CNC(=O)NC(=O)C(OC(=O)c1cccc(S(=O)(=O)N2CCCCC2)c1)c1ccccc1` (stereo not drawn), the figure is -3.23% (inactive); as for `COc1cccc2sc(N(CCCN(C)C)C(=O)C(c3ccccc3)c3ccccc3)nc12`, 31% (active); as for `CCOc1ccc(S(=O)(=O)N2CCCCCC2)c2ccccc12`, 7.79% (inactive).
As for `COc1ccc(-c2c(-c3cc(OC)cc(OC)c3)n(C)c3ccc(-c4ccn[nH]4)cc23)cc1`, the activation is 1.2% (inactive).
As for `N#Cc1ccccc1NC(=O)COc1c(Br)cc(Br)c2cccnc12`, the figure is -2.72% (inactive); as for `COc1ccc(Cn2cc(CN3CCS(=O)(=O)N(Cc4ccc(-c5cccc(Cl)c5)cc4)C(C)C3=O)nn2)cc1` (stereo not drawn), 1.16% (inactive).
In the case of `CCN1CCN(c2cc3nc(C)n(Cc4ccccc4)c(=O)c3cc2NC(=O)c2ccccc2F)CC1` it was 2.61% (inactive); in that of `O=C(O)c1ccc(S(=O)(=O)N2CCC(Cc3ccccc3)CC2)cc1`, -5.76% (inactive); in that of `CSc1nnnn1-c1c(C)cc(C)cc1C`, -3% (inactive).
Take `CCOC(=O)C1CCCN(C(=O)c2ccc(CS(=O)(=O)c3ccc(Br)cc3)o2)C1` (stereo not drawn): the activation was -1.91% (inactive).
In the case of `O=S(=O)(c1ccc2ccccc2c1)N1CCN(S(=O)(=O)N2CCOCC2)CC1` it was -4.09% (inactive); in that of `CCOc1cc(/C=C2\SC(N3CCCC(C)C3)=NC2=O)ccc1O` (stereo not drawn), -15.9% (inactive).
